Inconclusive results are not listed. A call without a number means that no potency is given here. Unmarked numbers belong to inactive results. The source made the active and inactive calls. Calls come from the whole dose curve; as a rule, active = well fitted inhibition curve with a large enough effect; inconclusive = small, poorly fitted or top-dose-only effect; inactive = flat fitted curve, though single readings scatter.
Biological target: Phospholipid hydroperoxide glutathione peroxidase GPX4 (Homo sapiens) (UniProt P36969)
Assay: Primary qHTS Assay for Inhibitors of Recombinant Selenoprotein Glutathione Peroxidase 4 (GPX4) (AID 1845192); note: nearly all actives have a fitted effect of over 65% in size
Conditions: recombinant GPX4, GR-coupled NADPH fluorescence, 15 min; series mostly up to 50 µM
From the text: Assay Provider: Elias S.J. Arner MD PhD.
Department of Medical Biochemistry and Biophysics
Karolinska Institutet, Solna, Stockholm, Sweden
Selenoprotein glutathione peroxidases (GPX), like the ubiquitously expressed GPX1 and the ferroptosis modulator GPX4, enact their antioxidant activities by reducing hydroperoxides using glutathione. […] GPX1 and GPX4 inhibitors have thus shown promise as anti-cancer agents. Existing inhibitors are often promiscuous, or modulate GPX activity only indirectly, so novel direct inhibitors identified through screening against GPX1 and GPX4 could be valuable. Here, we developed optimized glutathione reductase (GR)-coupled GPX assays for the biochemical high-throughput screen (HTS) of almost 12,000 compounds with known mechanisms of action. Initial hits were triaged using a GR counter-screen, assessed for isoform specificity using a separate GPX2 assay, and were assessed for general selenocysteine-targeting activity using a thioredoxin reductase (TXNRD1) assay. With this suite of assays, we identified novel GPX1/GPX2- and GPX4-specific inhibitors and can here present a validated pipeline for future discovery research for selenoprotein-targeting agents.
SEQUENCE No. (e.g., 1, 2, 3, etc.); […] (e.g., Cells, Incubation, Reagent, etc.); VALUE; DESCRIPTION.
1; Reagent 1; 3 uL; 333.33 nM GPx4 enzyme or no enzyme control in 1536-well, black, solid Greiner assay plate.
2; Compound; 25 nL; Kalypsis pin tool (Wako USA) equipped with a 1536-well pin head.
3; Incubation; 30 min; room temperature.
4; Reagent 2; 1 uL; 500 nM GR, 5 mM GSH, 2.5 mM NADPH solution
5; Reagent 3; 1 uL; 2.5 mM CHP in 50% EtOH.
6; Detection; Fluorescence; ViewLux microplate reader, excitation 340 nm and emission 450 nm.
7; Incubation; 15 min; room temperature.
8; Detection; Fluorescence; ViewLux microplate reader, excitation 340 nm and emission 450 nm.
NOTES (numbers refer to Sequence numbers above)
1. 3 µL of 333.33 nM GPX4 and 0.016% BSA in assay buffer (50 mM Tris-HCl, 2 mM EDTA (pH 7.5), 150 mM NaCl) was added to columns 3-48 of 1536-well plates using a BioRAPTR Flying Reagent Dispenser (Let's Go Robotics (LGR), Carlsbad, CA). A no-enzyme control (0.01% BSA in TES assay buffer) was added to columns 1-2.
2. 25 nL, library and DMSO controls were added to each well with a pin tool (Kalypsys).
3. The assay plates were incubated for 30 minutes at room temperature.
4. 1 µL of master mix (500 nM glutathione reductase (GR), 5 mM reduced glutathione (GSH), 2.5 mM NADPH in assay buffer) was added.
5. 1 µL of cumene hydroperoxide (CHP) ([2.5 mM] in 50% EtOH) was then added within 5 minutes to initiate the reaction. Final concentrations were: 200 nM GPX4, 1 mM GSH, 0.5 mM CHP, 0.5 mM NADPH, 100 nM GR, 0.01% BSA.
6. Initial fluorescence readout (t=0) at 340/450 nm was measured using a ViewLux multimodal detector (PerkinElmer, Waltham, MA).
8. Endpoint fluorescence readout (t=15) at 340/450 nm was measured 15 min after room temperature incubation.

Sequence of Phospholipid hydroperoxide glutathione peroxidase GPX4 (Homo sapiens) (P36969 whole entry, looked up): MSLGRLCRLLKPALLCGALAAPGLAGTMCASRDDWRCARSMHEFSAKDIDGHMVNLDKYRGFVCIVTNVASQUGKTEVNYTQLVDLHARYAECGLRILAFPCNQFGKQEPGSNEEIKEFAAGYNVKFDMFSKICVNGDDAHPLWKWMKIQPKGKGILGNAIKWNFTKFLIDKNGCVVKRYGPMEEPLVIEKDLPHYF

SMILES | Potency | activity change, negative = inhibition
CC[N+](CC)(CC)CCOC(=O)C(C1CCCC1)C1CCCC1 | inactive | –
O=C(O)CCCC[C@@H]1SC[C@@H]2NC(=O)N[C@@H]21 | inactive | –
N#Cc1cc(NC(=O)C(=O)O)c(Cl)c(NC(=O)C(=O)O)c1 | inactive | –
NCC[C@H](O)C(=O)N[C@@H]1C[C@H](N)[C@@H](O[C@H]2O[C@H](CN)[C@@H](O)[C@H](O)[C@@H]2O)[C@H](O)[C@@H]1O[C@H]1O[C@H](CO)[C@@H](O)[C@H](N)[C@@H]1O | – | -16.2% [at 0.409 µM]
O=C(CCCCCCCCC#CI)Oc1ccccc1 | inactive | –
Nc1c(I)cc(I)c(C(=O)N(CCC(=O)O)c2ccccc2)c1I | inactive | –
CCC(CN)=C(c1ccccc1)c1ccccc1 | inactive | –
Cc1ccc(/C=N/n2c(-c3ccccc3)csc2=S)cc1 | inactive | –
CCCCCOc1ccccc1/C(=C\SC)n1ccnc1 | inactive | –
CNC(=O)c1c(I)c(NC(C)=O)c(I)c(C(=O)O)c1I | inactive | –
CC(=O)OCC(=O)[C@@]1(O)[C@H](OC(C)=O)C[C@H]2[C@@H]3CCC4=CC(=O)C=C[C@]4(C)[C@@]3(F)[C@@H](O)C[C@@]21C | inactive | –
CC1c2ccccc2CN1NC(=O)c1ccc(Cl)c(S(N)(=O)=O)c1 (stereo not given) | inactive | –
CC(C)C(=O)Nc1cccc(C2CN3CCSC3=N2)c1 (stereo not given) | inactive | –
N[C@@H](Cn1ccc(=O)c(O)c1)C(=O)O | inactive | –
CN1[C@@H]2CC[C@H]1CC(NC(=O)n1c(=O)[nH]c3ccccc31)C2 (stereo not given in full) | inactive | –
N#CSCC(=O)O | inactive | –
O=C1CC[C@H](C(=O)N2CCCCC2)N1 | inactive | –
C[C@@H]1CCC[C@H](C)N1CCCC(O)(c1ccccc1)c1ccccn1 (stereo not given in full) | inactive | –
O=C(O)C(=O)Nc1cccc(-c2nn[nH]n2)c1 | inactive | –
NC(=O)C1(N2CCCCC2)CCN(CCCN2c3ccccc3CCc3ccc(Cl)cc32)CC1 | inactive | –

SMILES | Potency | activity change, negative = inhibition
CCC1=C[C@@H]2CN(C1)Cc1c([nH]c3ccccc13)[C@@](C(=O)OC)(c1cc3c(cc1OC)N(C)[C@H]1[C@@](O)(C(=O)OC)[C@H](OC(C)=O)[C@]4(CC)C=CCN5CC[C@]31[C@@H]54)C2 | inactive | –
CC(C)=CCC/C(C)=C/CC/C(C)=C/CCC(=O)OC/C=C(\C)CCC=C(C)C | inactive | –
CC(C(=O)O)c1ccc(/C=C2\CCCCC2=O)cc1 (stereo not given) | inactive | –
CCCc1ccc(OCC(=O)N2CCN(C(=O)COc3ccc(CCC)cc3OC)CC2)c(OC)c1 | inactive | –
CN1CCCN=C1/C=C/c1cccs1 | inactive | –
CCCCCC[C@@H](CCC)C(=O)O | inactive | –
CCC(C(=O)NC(=O)NC(C)=O)c1ccccc1 (stereo not given) | inactive | –
O=[N+]([O-])c1nccn1CO[C@@H](CO)[C@H](O)CO | inactive | –
CC(C)(Oc1ccc(Cl)cc1)C(=O)OCCCOC(=O)C(C)(C)Oc1ccc(Cl)cc1 | inactive | –
CCN(CC)C(=O)C1CN2CCc3cc(OC)c(OC)cc3C2CC1OC(C)=O (stereo not given) | inactive | –
C[C@H]1C[C@H]2[C@@H]3CCC4=CC(=O)C=C[C@]4(C)[C@H]3C(=O)C[C@]2(C)[C@@]1(O)C(=O)CO | inactive | –
CN(CC1(C)CCCO1)S(=O)(=O)c1ccc(Cl)c(S(N)(=O)=O)c1 (stereo not given) | inactive | –
O=C(O)CNC(=O)CNC(=O)CNC(=O)CSC(=O)c1ccccc1 | inactive | –
CCOC(=O)OCC/C(SC(=O)OCC)=C(\C)N(C=O)Cc1cnc(C)nc1N | inactive | –
CC(=O)OCC(=O)Nc1cc(C#N)cc(NC(=O)COC(C)=O)c1Cl | inactive | –
CC(C)Cc1ccc(C(C)C(=O)OCc2ccccn2)cc1 (stereo not given) | inactive | –
C[C@@H]1C[C@H]2[C@@H]3CCC4=CC(=O)C=C[C@]4(C)[C@@]3(F)[C@@H](O)C[C@]2(C)[C@@]1(O)C(=O)COC(=O)c1ccncc1 | inactive | –
CCC(=O)O[C@]1(C(=O)COC)[C@@H](C)C[C@H]2[C@@H]3CCC4=CC(=O)C=C[C@]4(C)C3(F)[C@@H](O)C[C@@]21C (stereo not given in full) | inactive | –
CCOC(=O)Oc1ccc(CCNC(=O)[C@H](CCSC)NC(C)=O)cc1OC(=O)OCC | inactive | –
Cn1cnc2c(NCc3ccccc3)nc(NCCO)nc21 | inactive | –

Source: PubChem BioAssay (NCATS)
